Inconclusive results are not listed. Activity calls are given as the source filed them. The call rests on the fitted dose curve; in most records, active means well fitted inhibition curve with a large enough effect; inconclusive means small, poorly fitted or top-dose-only effect; inactive means flat fitted curve, though single readings scatter.
experiment: qHTS to identify inhibitors of the type 1 interferon - major histocompatibility complex class I in skeletal muscle: primary screen against the NCATS LOPAC collection (AID 1347405); conditions: iHSKM muscle cells, IFN-b-induced MHC-I HiBiT luminescence, 24 h; series mostly up to 45.9 µM; activity change, negative = inhibition: at the top concentration;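 further: lytic HiBiT luminescence reporting HLA-B protein level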
Text: Assay Submitter (PI): Travis B. Kinder Ph.D. & James Inglese Ph.D.
Assay Development and Screening Technology Laboratory (ADST)
National Center for Advancing Translational Sciences (NCATS), Rockville, MD
National Institute of Health (NIH), Bethesda, Maryland
Idiopathic inflammatory myopathies, collectively referred to as myositis, are a group of rare autoimmune diseases characterized by skeletal muscle inflammation, weakness, and usually accompanied by systemic pathologies of the skin, lungs, or vasculature. Current immunosuppressive therapies and glucocorticoids are often not curative and are accompanied by harsh side effects, especially in children with juvenile myositis. We initiated a drug repurposing and development program to identify more targeted, less toxic therapeutics to treat myositis. Although its cause is not known, muscle from a subset of patients have an abundance of the inflammatory type 1 interferon (IFN) and a down-stream product major histocompatibility complex class I (MHC class I), which are both thought to contribute to damage and weakness. We conducted quantitative high throughput screening on 6,576 compounds (4,679 unique) through a series of cell-based assays to identify those that inhibit the IFN-stimulated expression of MHC class I in muscle precursor cells (myoblasts). The compound identification and evaluation strategy utilized a primary screen with reporter-tagged MHC class I in genome-engineered myoblasts, ATP content counter screen for viability, HLA-ABC immunofluorescence secondary screen, and HLA-B RT-qPCR tertiary screen.
The primary screen utilized CRISPR/Cas9 genome-engineering of immortalized human myoblasts, C25cl48, where a pro-luminescent reporter HiBit was fused to the C-terminus of endogenous MHC class I allele HLA-B*08:01 (HLA-B HiBit myoblasts). HiBit is an 11 amino acid fragment of NanoLuc luminescent reporter (Promega Corporation), and when complexed to the larger LgBit fragment, the reconstituted enzyme produces light in the presence of furimazine substrate (Schwinn et al., 2018). Briefly, HLA-B HiBit myoblasts were plated into 1536-well plates, treated with 4.0 ng/ml human IFN-beta and 1,280 compounds from the Library of Pharmacologically Active Compounds 1280 library (LOPAC1280, Sigma Aldrich) in a 7-point, 1:4.3 titration with a high final concentration of 46 uM. After 24 hrs of treatment, cells were assayed by Nano-Glo HiBiT Lytic Detection System (Promega) and luminescence measured by a ViewLux 1430 Ultra HTS (Perkin Elmer).
Schwinn MK, Machleidt T, Zimmerman K, Eggers CT, Dixon AS, Hurst R, Hall MP, Encell LP, Binkowski BF, Wood K V. 2018. CRISPR-Mediated Tagging of Endogenous Proteins with a Luminescent Peptide. ACS Chem Biol 13:467-474. doi:10.1021/acschembio.7b00549
PROTOCOL TABLE (as described by Inglese et al., 2007)
SEQUENCE No. (e.g., 1, 2, 3, etc.); […] (e.g., Cells, Incubation, Reagent, etc.); VALUE; DESCRIPTION
1a; Cells; 5 uL; Use a Multidrop Combi (Thermo Scientific) to seed 350 cells/well into nine Greiner 1536 well white/solid bottom, high base, TC plates in 5 ul/well of iHSKM growth medium (GM) without dexamethasone into columns 1+2. Add metal lids with gas-exchange holes
1b; Cells; 5 uL; Use a Multidrop Combi (Thermo Scientific) to seed 350 cells/well into nine Greiner 1536 well white/solid bottom, high base, TC plates in 5 ul/well of iHSKM GM without dexamethasone + 4 ng/ml IFN-b into columns 3 - 48. Add metal lids with gas-exchange holes
2; Incubate; 1 hr; Incubate at 37 C, 5% CO2, 95% RH
3; Compounds; 23 nl; Use Pin Tool (Wako) to transfer DMSO control, ruxolitinib IFN-b inhibitor control [High Concentration = 80 uM final, 16-pt, 1:2 in duplicate], and library compounds in DMSO
4; Incubate; 24 hrs; Incubate at 37 C, 5% CO2, 95% RH
5; Dispense; 2.5 ul; Use BioRAPTR FRD (Beckman Coulter) to add HiBit lytic reagent
6; Incubate; 10 min; Incubate in the dark at ambient temperature for lysis
[…]
On the % scale 0 is the no-effect control and ±100 the full control effect.

Row | SMILES | activity change, negative = inhibition
1 | O=C(O)CCC(=O)N1CCCC1C(=O)O (stereo not given) | -10.7% (inactive)
2 | CCCCCC[C@@H]([C@@H](C)O)n1cnc2c(N)ncnc21 | -5.76% (inactive)
3 | CNc1cc(NS(=O)(=O)c2ccc(N)cc2)nc(NC)n1 | -2.94% (inactive)
4 | CC[N+](CC)(CC)CC(=O)Nc1c(C)cccc1C | 0.129% (inactive)
5 | Oc1cc2c(cc1O)C(c1ccccc1)CNCC2 (stereo not given) | 0.0043% (inactive)
6 | COc1ccc2c(c1)c(CC(=O)O)c(C)n2Cc1ccc(Cl)cc1 | 2.04% (inactive)
7 | N[C@H](C(=O)O)[C@H](O)C(=O)O | -7.31% (inactive)
8 | CCCn1c(=O)c(C)cn2nc(N)nc12 | -0.822% (inactive)
9 | Cn1c(=O)c2[nH]c(-c3ccc(S(=O)(=O)O)cc3)nc2n(C)c1=O | -7.9% (inactive)
10 | CCCCCCCCCC(=O)NC(CN1CCOCC1)[C@H](O)c1ccccc1 (stereo not given in full) | -27.3% (inactive)
11 | COc1cc2c(CCNC(C)=O)c[nH]c2cc1O | 8.67% (inactive)
12 | O=[N+]([O-])c1cccc2c(Br)[nH]nc12 | -14% (inactive)
13 | O=C(O)C1CCNCC1 | 1.17% (inactive)
14 | NC(=O)c1ccccc1 | -7.83% (inactive)
15 | N[C@H]1CONC1=O | -10.2% (inactive)
16 | CCCn1c(=O)c2[nH]c(C3CCCC3)nc2n(CCC)c1=O | 4.24% (inactive)
17 | O=[N+]([O-])c1cccc2cn[nH]c12 | -5.55% (inactive)
18 | Cn1c(=O)[nH]c2ncn(C)c2c1=O | -11.2% (inactive)
19 | N#Cc1cc2nc(O)c(O)nc2cc1[N+](=O)[O-] | -5.3% (inactive)
20 | Cc1nc2c(OCc3ccccc3)cccn2c1CC#N | -6.84% (inactive)

Row | SMILES | activity change, negative = inhibition
21 | O=C(O)c1cc(=O)cc(C(=O)O)[nH]1 | 7.38% (inactive)
22 | NC(N)=[N+]1CCc2ccccc2C1 | -5.39% (inactive)
23 | Oc1cc(O)c2c(c1)O[C@H](c1ccc(O)c(O)c1)[C@@H](O)C2 | 11.1% (inactive)
24 | NC1(C(=O)O)CCCCC1 | -1.2% (inactive)
25 | NC(Cc1cccc(-c2ccccc2CP(=O)(O)O)c1)C(=O)O (stereo not given) | 0.0319% (inactive)
26 | CN(C)CCC(c1ccc(Br)cc1)c1ccccn1 (stereo not given) | -13.5% (inactive)
27 | CCCCCCC/C=C\CCCCCCCCC(=O)O | -6% (inactive)
28 | NCC(O)C1CCCCCCC1 (stereo not given) | -0.0145% (inactive)
29 | [N-]=[N+]=Nc1ccc(C(=O)CSC[C@H](NC(=O)CC[C@H](N)C(=O)O)C(=O)NCC(=O)O)cc1 | -0.796% (inactive)
30 | CC(/C=C/c1cccc(Oc2ccc(F)cc2)c1)N(O)C(N)=O (stereo not given) | -18.3% (inactive)
31 | CC(C)(C)c1ccc(/C=C/C(=O)Nc2ccc3c(c2)OCCO3)cc1 | -23.5% (inactive)
32 | COc1cc(C(O)C(=O)O)ccc1O (stereo not given) | 1.3% (inactive)
33 | CN1Cc2sccc2C(c2ccc(O)c(O)c2)C1 (stereo not given) | -11.5% (inactive)
34 | CN(CC[C@@H](Oc1ccc(C(F)(F)F)cc1)c1ccccc1)CC(=O)O | 0.824% (inactive)
35 | NC1(C(=O)O)CC1 | 3.1% (inactive)
36 | CCN(CC)CCOC(=O)c1cc(Cl)c(N)cc1OC | 0.268% (inactive)
37 | O=C(O)c1ccccc1Nc1ccccc1 | -6.88% (inactive)
38 | Cc1nc(N=Nc2ccc(C(=O)O)cc2)c(COP(=O)(O)O)c(C=O)c1O | -10.3% (inactive)
39 | NCCCCN=C(N)N | -16.3% (inactive)
40 | COc1ccccc1N1CCN(CCCCN2C(=O)c3ccccc3C2=O)CC1 | 3.81% (inactive)

Reference: PubChem BioAssay (NCATS)
